# In the antibiotic and cytotoxicity screens of Wong et al. (2023):
# Hit rate of the full screen: of about 39,000 compounds, about 500 (1.3%) were called active. Shown is part of a subset that was picked to be rich in actives.
# Tested on: S. aureus RN4220
# Assay: growth inhibition call (relative growth <= 0.2)
# Conditions: 50 µM
row,Compound,growth inhibition call
1,COC(=O)C[C@@H]1CC[C@H]2[C@@H](COC[C@@H](O)CN2S(=O)(=O)c2ccc(F)cc2)O1,inactive
2,O=C(N[C@H](c1ccc(F)cc1)c1ccc2ccccc2n1)C1CCN(CCOc2ccc(Cl)cc2Cl)CC1,inactive
3,C[C@@H]1CCCCO[C@@H](CN(C)Cc2ccc(C(=O)O)cc2)[C@@H](C)CN([C@H](C)CO)C(=O)c2cc(NC(=O)Nc3ccc(F)cc3)ccc2O1,inactive
4,O=C(N[C@@H](c1ccc(-c2ccccc2)cc1)c1cnccn1)C1CCN(Cc2ccc(Cl)c(Cl)c2)CC1,inactive
5,Cc1noc(C)c1S(=O)(=O)N(C)C[C@@H]1Oc2ccc(NC(=O)Cn3cnnn3)cc2CC(=O)N([C@H](C)CO)C[C@@H]1C,inactive
6,O=C([C@H]1CCCO1)N1CCNCC1,inactive
7,C[C@@]12CCC[C@](C)(C(=O)O[C@@H]3O[C@H](CO)[C@@H](O)[C@H](O)[C@H]3O)[C@@H]1CC[C@]13C[C@H](CC[C@@H]12)[C@](O)(CO)C3,inactive
8,COc1ccc(NC(=O)Nc2ccc3c(c2)C(=O)N([C@H](C)CO)C[C@H](C)[C@H](CN(C)C(=O)NC(C)C)OCCCC[C@H](C)O3)cc1,inactive
9,Cc1ccc(S(=O)(=O)Nc2ccc3c(c2)C(=O)N([C@H](C)CO)C[C@@H](C)[C@H](CN(C)S(=O)(=O)c2ccc(C)cc2)OCCCC[C@H](C)O3)cc1,inactive
10,CO[C@H](CN(C)S(=O)(=O)c1ccc(Cl)cc1)[C@@H](C)CN([C@H](C)CO)S(=O)(=O)c1cccc(Cl)c1,inactive
11,C[C@H](O)C#Cc1cnc2c(c1)C(=O)N([C@@H](C)CO)C[C@H](C)[C@@H](CN(C)Cc1cncnc1)O2,inactive
12,O=C(C[C@H]1C=C[C@H](NS(=O)(=O)c2ccc(F)cc2)[C@@H](CO)O1)N1CCC(Cc2ccccc2)CC1,inactive
13,C[C@@H]1CCCCO[C@@H](CN(C)Cc2ccncc2)[C@H](C)CN([C@H](C)CO)C(=O)c2cc(NC(=O)CCC(F)(F)F)ccc2O1,inactive
14,O=C(C[C@H]1CC[C@@H]2[C@H](COC[C@@H](O)CN2C(=O)Nc2cccc(Cl)c2)O1)NCc1ccccc1F,active
15,CC(=O)N[C@@H](CCCNC(=N)N)C(=O)N[C@H]1CSSC[C@@H](C(N)=O)NC(=O)[C@H](Cc2c[nH]c3ccccc23)NC(=O)[C@H](CCCNC(=N)N)NC(=O)[C@@H](Cc2ccccc2)NC(=O)[C@H](Cc2cnc[nH]2)NC(=O)[C@@H](C)NC1=O,inactive
16,C[C@@H]1CN([C@@H](C)CO)C(=O)c2c(c3ccccc3n2C)-c2ccccc2CO[C@@H]1CN(C)Cc1cccc(C(F)(F)F)c1,inactive
